Several values for one entry are separate records, joined by “and”; a condition that tells them apart may be missing. Equal values may be shown once. Results filed as inconclusive are left out. Where a call stands in place of a potency, no number is given. Activity calls are given as the source filed them. Unless noted, the call rests on the fitted dose curve.
Key:
[1] = biological target: Estrogen receptor (Homo sapiens) (UniProt P03372); assay: qHTS assay for small molecule antagonists of estrogen receptor alpha signaling (AID 588513; active means well fitted curve in the direction sought with a large enough effect in the signal ratio, with a control signal flat, not every such curve was filed as active; the % refers to the signal ratio)
How it was run: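 Cells were plated at 5000/well and incubated 4 h at 37 C. Compounds were added as 1:2 dilution series, duplicates. 17-beta-estradiol (0.5nM final) was added for 18 h before CCF4 detection.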

[2] = biological target: Estrogen receptor (Homo sapiens) (UniProt P03372); assay: qHTS assay for small molecule agonists of estrogen receptor alpha signaling (AID 588514); further: nearly all actives have a fitted effect of over 70% in size
How it was run: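 EC50 and efficacy came from Hill fits of beta-lactamase reporter signal (CCF4 dye, 2 h at room temperature) scaled between DMSO and 20 nM 17-beta-estradiol. Agonist mode: HEK293 ER-alpha-UAS-bla cells in charcoal/dextran-stripped serum medium, 18 h compound exposure at 37 C.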

[3] = biological target: Glucocorticoid receptor (Homo sapiens) (UniProt P04150); assay: qHTS assay for small molecule antagonists of glucocorticoid receptor signaling (AID 588533; active means well fitted inhibition curve with a large enough effect in the signal ratio, with a control signal flat, not every such curve was filed as active; the % refers to the signal ratio;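 further: cells stimulated with 2 nM dexamethasone as agonist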)
How it was run: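 Antagonist-mode qHTS: compound titrations added to GRE-bla HeLa cells, then dexamethasone 2 nM final; 18 h, 37 C. CCF4 FRET fluorescence normalized to dexamethasone and DMSO; IC50 from Hill fit.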

[4] = biological target: Peroxisome proliferator-activated receptor delta (Homo sapiens) (UniProt Q03181); assay: qHTS assay for small molecule agonists of peroxisome proliferator-activated receptor delta signaling (AID 588534)
How it was run: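 Agonist-mode beta-lactamase reporter readout (CCF4 dye, 2 h at RT) after 18 h at 37 °C exposure to a titration; Hill-equation fitting gave EC50 and maximal response.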

[5] = biological target: Peroxisome proliferator-activated receptor gamma (Homo sapiens) (UniProt P37231); assay: qHTS assay for small molecule agonists of peroxisome proliferator-activated receptor gamma signaling (AID 588536; active means well fitted curve in the direction sought with a large enough effect in the signal ratio, with a control signal flat, not every such curve was filed as active; the % refers to the signal ratio)
How it was run: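 Using GeneBLAzer HEK293 cells, response was quantified by CCF4 fluorescence and normalized between basal DMSO (0%) and rosiglitazone 2 uM (100%); curves yielded half-maximal stimulation concentration and efficacy.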

[6] = biological target: Peroxisome proliferator-activated receptor gamma (Homo sapiens) (UniProt P37231); assay: qHTS assay for small molecule antagonists of peroxisome proliferator-activated receptor gamma signaling (AID 588537; active means well fitted inhibition curve with a large enough effect in the signal ratio, with a control signal flat, not every such curve was filed as active; the % refers to the signal ratio;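 further: reporter cells co-stimulated with 50 nM rosiglitazone agonist during compound treatment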)
How it was run: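 Antagonist-mode β-lactamase reporter screen run as a titration series. HEK293 PPARγ-UAS-bla cells are stimulated with rosiglitazone (50 nM final) for 16 h, then CCF4 is read at 460/530 nm. Data are scaled between DMSO and rosiglitazone and fitted to the Hill equation.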

[7] = biological target: Vitamin D3 receptor (Homo sapiens) (UniProt P11473); assay: qHTS assay for small molecule antagonists of vitamin D receptor signaling (AID 588541);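 further: receptor activated by calcitriol during compound treatment; series mostly up to about 77 µM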
How it was run: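 Antagonist-mode beta-lactamase reporter assay: HEK293T VDR-UAS-bla cells were exposed to titrated compound alongside 1-alpha,25-dihydroxyvitamin D3 at 3 nM final for 16 h. Values were normalized to the 50 nM agonist control and DMSO basal, with IC50 and efficacy from Hill equation fits.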

[8] = qHTS assay for small molecule agonists of retinoid X receptor alpha signaling (AID 588544); settings: HEK293T RXRa-UAS-bla, beta-lactamase reporter, 18 h; 530 nm emission
[9] = biological target: Retinoic acid receptor RXR-alpha (Homo sapiens) (UniProt P19793); assay: as above
[10] = biological target: Thyroid hormone receptor beta (Homo sapiens) (UniProt P10828); assay: qHTS assay for small molecule agonists of thyroid hormone receptor beta signaling (AID 588545)
How it was run: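 Compounds were tested as agonists in TR-UAS-bla-GripTite HEK 293 cells. After 18 hrs at 37 C, CCF4 substrate was added and fluorescence read after 2 hrs at room temperature.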

[11] = qHTS assay for small molecule antagonists of retinoid X receptor alpha signaling (AID 588546; active means well fitted inhibition curve with a large enough effect in the signal ratio, with a control signal flat, not every such curve was filed as active; the % refers to the signal ratio;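 further: cells stimulated with 9-cis-retinoic acid as agonist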); settings: HEK293T RXRa-UAS-bla, beta-lactamase ratio, antagonist mode; measured here: W530 green channel, cytotoxicity proxy
How it was run: (§1)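 Beta-lactamase reporter inhibition, read as CCF4 fluorescence ratio (ex 405, em 460/530 nm) after 2 h at RT. HEK293T UAS-bla cells, 2500/well, were stimulated with 9-cis-RA at 500 or 100 nM final alongside test compound for 18 h at 37 C.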

[12] = biological target: Retinoic acid receptor RXR-alpha (Homo sapiens) (UniProt P19793); assay: as above; settings: HEK293T RXRa-UAS-bla, beta-lactamase ratio, antagonist mode
How it was run: as §1

[13] = qHTS assay for small molecule activators of the p53 signaling pathway (AID 651743; active means well fitted activation curve with a large enough effect in the signal ratio, not every such curve was filed as active; the % refers to the signal ratio; further: series mostly up to about 92 µM); settings: HCT-116 p53RE-bla, beta-lactamase FRET ratio, 16 h; activation: stronger effect = higher value
How it was run: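 After 16 hours compound treatment at 37 C, HCT-116 cells stably expressing p53RE-driven beta-lactamase were loaded with LiveBLAzer B/G FRET substrate for 2 hours at room temperature. Fluorescence intensity served as the p53 activation read-out.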

[14] = qHTS assay for environmental chemicals that activate the Aryl hydrocarbon Receptor (AhR) signaling pathway (AID 651777; active means well fitted curve in the direction sought with a large enough effect; an effect the other way counts as inactive or inconclusive; further: nearly all actives have a fitted effect of over 15% in size); settings: 1A2-DRE human hepatoma cells, luciferase, 24 h; activation: stronger effect = higher value
How it was run: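 Concentration–response screening used 1,200 1A2-DRE cells per well, 24 hr compound exposure (37 C, 5% CO2), and One-Glo luminescence as the AhR-driven CYP1A2 reporter signal.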

[15] = biological target: Peroxisome proliferator-activated receptor alpha (Homo sapiens) (UniProt Q07869); assay: qHTS assay for small molecule agonists of the peroxisome proliferator-activated receptor alpha (PPARalpha) signaling pathway (AID 651778; active means well fitted curve in the direction sought with a large enough effect; an effect the other way counts as inactive or inconclusive); settings: PathHunter PPARalpha complementation, chemiluminescence, 6 h; max response: stronger effect = higher value
How it was run: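 Chemiluminescence from complemented enzyme reported PPARalpha activation in cells after 6 hr of compound treatment at 37 C. The detection reagent was incubated for 60 min at room temperature, and compounds were scored as agonists.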

[16] = qHTS assay for small molecule agonists of the antioxidant response element (ARE) signaling pathway measured by Nrf2-dependant transcriptional activity (AID 720636; active means well fitted curve in the direction sought with a large enough effect in the repeat runs; an effect the other way counts as inactive or inconclusive;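 further: HepG2 cells with an ARE-driven luciferase reporter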)
How it was run: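 Attachment 6 hr at 37 C, then compound versus DMSO vehicle for 16 hr in ARE-luc HepG2 cells (1% dialyzed FBS); luminescence recorded 30 min after ONE-Glo addition at room temperature.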

[17] = qHTS assay for small molecule agonists of the antioxidant response element (ARE) signaling pathway measured by Nrf2-dependant transcriptional activity - cell viability counter screen (AID 720653; active means well fitted curve in the direction sought with a large enough effect in the repeat runs; an effect the other way counts as inactive or inconclusive); settings: ARE-bla HepG2 viability, CellTiter-Glo ATP luminescence, 16 h; max response: stronger effect = lower value
How it was run: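 Cytotoxicity counter screen: intracellular ATP quantified by CellTiter-Glo luminescence in the same ARE-bla HepG2 plates, after 16 h compound exposure and a 2 h beta-lactamase substrate step.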

[18] = qHTS assay for cell viability of HEK293 cells (AID 743288; active means well fitted curve in the direction sought with a large enough effect; an effect the other way counts as inactive or inconclusive; further: nearly all actives have a fitted effect of over 50% in size); settings: ATP luminescence (CellTiter-Glo), 18 h; max response: stronger effect = lower value
How it was run: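 Quantitative high-throughput screen: compounds were pinned onto parental HEK293 cells (2,000 per well) after a minimum 5 h settling at 37 C, incubated 18 h at 37 C, and intracellular ATP measured by luciferase luminescence.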

[19] = qHTS assay for cell viability of the p53RE-bla HCT-116 cell line (AID 743292; active means well fitted curve in the direction sought with a large enough effect; an effect the other way counts as inactive or inconclusive; further: nearly all actives have a fitted effect of over 55% in size)
How it was run: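 Compound-exposed HCT-116 (p53RE-bla) cells, 4,000 per well, were kept 16 h at 37 C following a 5 h preincubation. Cell number was estimated from total ATP by CellTiter-Glo luminescence read after 30 min at room temperature.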

[20] = biological target: Nuclear receptor subfamily 1 group I member 2 (Rattus norvegicus) (UniProt Q9R1A7); assay: qHTS assay for small molecule activators of the rat pregnane X receptor (rPXR) signaling pathway (AID 651751; call rule not given here); settings: rPXR reporter cells, luciferase (One-Glo), 24 h
Chain of Nuclear receptor subfamily 1 group I member 2 (Rattus norvegicus) (Q9R1A7 whole entry, looked up): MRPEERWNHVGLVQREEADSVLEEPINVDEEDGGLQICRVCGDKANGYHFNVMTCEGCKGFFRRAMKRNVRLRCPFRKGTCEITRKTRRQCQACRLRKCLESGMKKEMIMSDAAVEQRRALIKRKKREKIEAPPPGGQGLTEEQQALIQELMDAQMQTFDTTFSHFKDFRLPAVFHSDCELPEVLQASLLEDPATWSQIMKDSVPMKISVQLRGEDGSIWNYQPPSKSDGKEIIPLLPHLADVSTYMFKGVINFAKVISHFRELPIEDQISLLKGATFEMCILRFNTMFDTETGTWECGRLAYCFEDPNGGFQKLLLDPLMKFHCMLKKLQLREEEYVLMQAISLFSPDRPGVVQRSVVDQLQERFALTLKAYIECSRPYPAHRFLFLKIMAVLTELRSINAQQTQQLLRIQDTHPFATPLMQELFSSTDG

Chain of Glucocorticoid receptor (Homo sapiens) (P04150 whole entry, looked up): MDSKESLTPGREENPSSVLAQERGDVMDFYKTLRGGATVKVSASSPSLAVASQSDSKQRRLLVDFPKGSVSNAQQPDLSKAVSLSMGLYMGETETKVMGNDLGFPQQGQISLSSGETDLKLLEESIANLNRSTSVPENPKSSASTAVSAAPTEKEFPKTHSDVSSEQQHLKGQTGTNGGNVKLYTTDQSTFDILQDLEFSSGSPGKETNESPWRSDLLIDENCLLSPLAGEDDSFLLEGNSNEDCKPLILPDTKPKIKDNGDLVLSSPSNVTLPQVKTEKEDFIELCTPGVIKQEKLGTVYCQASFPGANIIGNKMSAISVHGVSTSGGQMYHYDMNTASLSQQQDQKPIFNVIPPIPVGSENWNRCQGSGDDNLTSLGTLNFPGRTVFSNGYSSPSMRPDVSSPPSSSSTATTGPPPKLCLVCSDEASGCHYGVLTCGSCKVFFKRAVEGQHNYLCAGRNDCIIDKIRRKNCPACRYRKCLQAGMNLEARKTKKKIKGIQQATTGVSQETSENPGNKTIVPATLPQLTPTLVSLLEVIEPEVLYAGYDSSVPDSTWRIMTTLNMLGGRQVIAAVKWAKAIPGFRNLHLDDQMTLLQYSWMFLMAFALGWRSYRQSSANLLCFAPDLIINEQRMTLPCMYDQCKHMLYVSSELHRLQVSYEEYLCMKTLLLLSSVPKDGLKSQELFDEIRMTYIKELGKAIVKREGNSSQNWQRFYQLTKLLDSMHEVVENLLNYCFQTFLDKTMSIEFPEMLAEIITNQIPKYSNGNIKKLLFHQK
Chain of Thyroid hormone receptor beta (Homo sapiens) (P10828 whole entry, looked up): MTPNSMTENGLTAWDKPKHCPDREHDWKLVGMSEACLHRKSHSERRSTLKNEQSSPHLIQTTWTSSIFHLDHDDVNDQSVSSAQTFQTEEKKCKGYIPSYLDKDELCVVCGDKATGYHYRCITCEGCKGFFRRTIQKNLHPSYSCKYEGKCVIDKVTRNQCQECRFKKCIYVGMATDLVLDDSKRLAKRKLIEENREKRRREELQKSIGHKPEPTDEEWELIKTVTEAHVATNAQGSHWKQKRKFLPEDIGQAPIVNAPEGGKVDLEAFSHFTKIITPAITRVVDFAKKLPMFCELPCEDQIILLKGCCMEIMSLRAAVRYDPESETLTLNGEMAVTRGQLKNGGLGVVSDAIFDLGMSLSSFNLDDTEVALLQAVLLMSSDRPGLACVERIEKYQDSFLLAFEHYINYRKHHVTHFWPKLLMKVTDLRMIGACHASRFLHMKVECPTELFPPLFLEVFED
Chain of Vitamin D3 receptor (Homo sapiens) (P11473 whole entry, looked up): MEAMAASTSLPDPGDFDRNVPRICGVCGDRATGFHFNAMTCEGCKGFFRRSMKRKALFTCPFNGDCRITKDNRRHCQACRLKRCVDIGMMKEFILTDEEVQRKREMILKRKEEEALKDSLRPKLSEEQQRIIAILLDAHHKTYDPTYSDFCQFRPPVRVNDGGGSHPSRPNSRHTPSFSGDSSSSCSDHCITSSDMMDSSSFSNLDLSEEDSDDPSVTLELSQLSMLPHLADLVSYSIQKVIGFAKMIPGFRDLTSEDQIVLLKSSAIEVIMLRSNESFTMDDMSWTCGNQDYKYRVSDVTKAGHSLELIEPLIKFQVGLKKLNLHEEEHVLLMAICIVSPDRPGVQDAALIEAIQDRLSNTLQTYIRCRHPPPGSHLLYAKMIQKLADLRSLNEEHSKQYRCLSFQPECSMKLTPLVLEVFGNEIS
Chain of Peroxisome proliferator-activated receptor gamma (Homo sapiens) (P37231 whole entry, looked up): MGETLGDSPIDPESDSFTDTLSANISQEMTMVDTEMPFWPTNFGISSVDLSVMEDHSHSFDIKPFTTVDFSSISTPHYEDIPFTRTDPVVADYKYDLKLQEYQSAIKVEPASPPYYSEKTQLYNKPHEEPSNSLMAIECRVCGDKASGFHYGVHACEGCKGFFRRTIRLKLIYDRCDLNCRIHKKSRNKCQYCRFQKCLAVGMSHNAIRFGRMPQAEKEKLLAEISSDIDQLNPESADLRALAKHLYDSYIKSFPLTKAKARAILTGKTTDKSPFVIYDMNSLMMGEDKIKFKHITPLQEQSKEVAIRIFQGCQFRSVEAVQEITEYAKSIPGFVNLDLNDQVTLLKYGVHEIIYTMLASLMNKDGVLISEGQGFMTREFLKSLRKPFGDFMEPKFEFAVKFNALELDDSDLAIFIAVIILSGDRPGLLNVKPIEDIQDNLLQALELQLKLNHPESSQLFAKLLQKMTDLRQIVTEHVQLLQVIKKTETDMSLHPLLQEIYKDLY
Chain of Estrogen receptor (Homo sapiens) (P03372 whole entry, looked up): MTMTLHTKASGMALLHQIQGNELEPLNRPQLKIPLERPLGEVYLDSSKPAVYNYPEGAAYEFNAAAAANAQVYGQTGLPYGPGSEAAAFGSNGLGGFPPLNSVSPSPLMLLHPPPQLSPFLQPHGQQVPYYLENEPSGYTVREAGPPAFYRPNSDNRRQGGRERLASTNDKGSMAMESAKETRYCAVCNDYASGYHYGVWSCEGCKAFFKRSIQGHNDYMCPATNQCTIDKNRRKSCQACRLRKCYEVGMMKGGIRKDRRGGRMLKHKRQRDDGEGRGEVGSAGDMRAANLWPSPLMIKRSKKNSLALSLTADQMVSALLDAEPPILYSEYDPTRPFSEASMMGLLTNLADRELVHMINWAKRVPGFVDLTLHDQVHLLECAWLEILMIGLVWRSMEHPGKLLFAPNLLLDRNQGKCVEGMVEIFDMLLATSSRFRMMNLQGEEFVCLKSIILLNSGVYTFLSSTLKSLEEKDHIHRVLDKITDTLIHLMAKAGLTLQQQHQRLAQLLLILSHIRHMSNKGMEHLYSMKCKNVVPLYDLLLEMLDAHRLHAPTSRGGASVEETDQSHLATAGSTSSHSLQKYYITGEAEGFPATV
Chain of Retinoic acid receptor RXR-alpha (Homo sapiens) (P19793 whole entry, looked up): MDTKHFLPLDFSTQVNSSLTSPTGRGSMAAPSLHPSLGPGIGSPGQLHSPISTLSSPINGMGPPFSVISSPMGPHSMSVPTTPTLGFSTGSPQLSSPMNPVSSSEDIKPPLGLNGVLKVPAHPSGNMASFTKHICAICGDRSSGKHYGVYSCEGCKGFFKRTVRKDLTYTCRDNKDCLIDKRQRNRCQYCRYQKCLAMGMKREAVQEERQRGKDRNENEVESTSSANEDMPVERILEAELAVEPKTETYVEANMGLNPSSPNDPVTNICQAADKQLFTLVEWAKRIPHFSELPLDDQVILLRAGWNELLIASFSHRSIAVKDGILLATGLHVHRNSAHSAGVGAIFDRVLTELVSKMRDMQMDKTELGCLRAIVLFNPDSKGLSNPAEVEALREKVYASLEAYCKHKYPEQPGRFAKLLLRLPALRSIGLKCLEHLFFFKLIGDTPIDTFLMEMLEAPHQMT
Chain of Peroxisome proliferator-activated receptor delta (Homo sapiens) (Q03181 whole entry, looked up): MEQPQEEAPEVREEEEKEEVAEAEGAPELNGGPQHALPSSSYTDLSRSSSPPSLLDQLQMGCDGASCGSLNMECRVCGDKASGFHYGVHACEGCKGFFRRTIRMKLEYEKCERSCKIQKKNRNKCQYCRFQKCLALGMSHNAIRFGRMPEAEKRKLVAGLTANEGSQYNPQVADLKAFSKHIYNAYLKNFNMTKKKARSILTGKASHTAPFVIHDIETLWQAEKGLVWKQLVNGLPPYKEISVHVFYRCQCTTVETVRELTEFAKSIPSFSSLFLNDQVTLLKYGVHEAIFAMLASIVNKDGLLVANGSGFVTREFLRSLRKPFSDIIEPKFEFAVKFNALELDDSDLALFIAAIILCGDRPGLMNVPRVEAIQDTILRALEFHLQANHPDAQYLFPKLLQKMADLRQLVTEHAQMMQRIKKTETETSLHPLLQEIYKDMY
Chain of Peroxisome proliferator-activated receptor alpha (Homo sapiens) (Q07869 whole entry, looked up): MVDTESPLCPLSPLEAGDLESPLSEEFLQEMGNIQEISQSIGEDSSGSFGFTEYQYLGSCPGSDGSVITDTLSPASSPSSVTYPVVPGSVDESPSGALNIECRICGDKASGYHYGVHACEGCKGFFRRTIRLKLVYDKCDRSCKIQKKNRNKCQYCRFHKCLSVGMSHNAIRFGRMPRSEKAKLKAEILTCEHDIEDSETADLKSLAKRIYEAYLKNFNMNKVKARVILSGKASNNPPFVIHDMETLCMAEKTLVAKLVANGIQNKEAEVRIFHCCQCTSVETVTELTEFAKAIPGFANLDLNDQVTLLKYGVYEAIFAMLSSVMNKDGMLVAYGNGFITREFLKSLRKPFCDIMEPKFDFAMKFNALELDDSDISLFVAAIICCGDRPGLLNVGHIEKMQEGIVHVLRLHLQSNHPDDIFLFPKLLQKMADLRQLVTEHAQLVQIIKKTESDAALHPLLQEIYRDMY

Structure (SMILES)	Potency [1]	Potency [2]	Potency [3]	outcome [4]	Potency [5]	Potency [6]	Potency [7]	max response [8] [%]	Potency [9]	Potency [10]	max response [11]	max response [12]	activation [13]	activation [14]	max response [15]	Potency [16]	max response [17]	max response [18]	Potency [19]	max response [20]
C/C(=N\C(N)=O)N(C)Cc1ccc(Cl)nc1	inactive	inactive	inactive	inactive	inactive	inactive	inactive	-8.24	inactive	inactive	-9.48%	-3.51% (inactive)	-4.92% (inactive)	-0.747% (inactive)	-1.45% (inactive)	inactive	-7.18% (inactive)	0.858% (inactive)	inactive	2.68% (inactive)
c1ccc2ncccc2c1				inactive																
CNC(=O)Oc1cccc2c1OC(C)(C)C2O (stereo not drawn)	inactive	inactive	inactive	inactive	inactive		inactive		inactive		-12.4%	-10.3% (inactive)	-0.021% (inactive)	0.301% (inactive)	-1.14% (inactive)	inactive	-15.8% (inactive)	-0.251% (inactive)	inactive	-0.827% (inactive)
CCOP(=O)(SC(C)CC)SC(C)CC (stereo not drawn)	inactive	inactive	inactive		inactive	inactive	inactive	-25	inactive	inactive	-3.17%	-13.8% (inactive)	-0.0138% (inactive)	0.937% (inactive)	-1.1% (inactive)	inactive	-6.4% (inactive)	-14% (inactive)	inactive	4.1% (inactive)
CCOP(=S)(S)OCC	inactive	inactive	inactive	inactive	inactive	inactive	inactive		inactive	inactive	-11.3%	-16.6% (inactive)		0.356% (inactive)	-2.08% (inactive)	inactive	2.15% (inactive)	-0.594% (inactive)	inactive	1.97% (inactive)
O=S1OC[C@@H]2[C@H](CO1)[C@@]1(Cl)C(Cl)=C(Cl)[C@]2(Cl)C1(Cl)Cl (stereo partly drawn)	inactive	inactive			inactive	inactive	inactive	-0.24	inactive	inactive	9.73% and 12.8%	-70.2% (inactive) and -50.2% (inactive)	-3.81% (inactive) and -3.84% (inactive)	0.042% (inactive) and 0.216% (inactive)	-0.211% (inactive) and 0.181% (inactive)	inactive	-3.19% (inactive) and 3.58% (inactive)	-26.6% (inactive) and -23.3% (inactive)	inactive	
C=C(C)c1ccccc1				inactive																
O=C1NCCN1Cc1ccc(Cl)nc1	inactive	inactive	inactive	inactive	inactive		inactive	-6.75	inactive	inactive	-14.8%	-5.19% (inactive)	-0.206% (inactive)	-0.434% (inactive)	-0.72% (inactive)	inactive	1.67% (inactive)	1.96% (inactive)	inactive	1.46% (inactive)
CCOP(=S)(OCC)Oc1ncn(-c2ccccc2)n1	inactive	inactive		inactive	inactive		inactive	-6.39	inactive	inactive	-1.85%	-7.83% (inactive)			-2.29% (inactive)	inactive	-3.44% (inactive)	-0.263% (inactive)	inactive	
CCOP(=O)(OCC)SCSC(C)(C)C	inactive	inactive	inactive	inactive	inactive		inactive		inactive	inactive	-15.4%	-1.69% (inactive)		-0.964% (inactive)	0.241% (inactive)	inactive	4.97% (inactive)	-8.78% (inactive)	inactive	1.41% (inactive)
FC(F)(F)c1ccc(OCCCOc2c(Cl)cc(OCC=C(Cl)Cl)cc2Cl)nc1	inactive	inactive		inactive	inactive		inactive	5.75	inactive	inactive	-14.8%	3.21% (inactive)		-0.256% (inactive)	-0.598% (inactive)		-24.7% (inactive)	-6.52% (inactive)	inactive	1.93% (inactive)
CCCC1COC(Cn2cncn2)(c2ccc(Cl)cc2Cl)O1 (stereo not drawn)	inactive	inactive	inactive	inactive	inactive	inactive	inactive		inactive	inactive	5.44%	2.1% (inactive)	-6.14% (inactive)		-0.724% (inactive) and -0.169% (inactive)	inactive		-21.6% (inactive) and -21.9% (inactive)	inactive	
CC(C)(C)N(NC(=O)c1ccc(Cl)cc1)C(=O)c1ccccc1	inactive	inactive	inactive	inactive	inactive	inactive	inactive	-8.46	inactive	inactive	-5.95%	4.87% (inactive)		1.26% (inactive)	-3.24% (inactive)	inactive		-8.37% (inactive)	inactive	

— PubChem BioAssay (NCATS)
